Reference: PubChem BioAssay (Tox21)
Results filed as inconclusive are left out. Entries that show only a call come without a potency. The source made the active and inactive calls. The call rests on the fitted dose curve.

Molecular target: Beta-2 adrenergic receptor (Homo sapiens) (UniProt P07550)
Assay: Adrenergic beta2 receptor (ADRB2) small molecule agonists, cell-based qHTS assay (AID 1963593);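 further: CHO cells stably overexpressing human ADRB2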
Conditions: CHO-ADRB2 cells, cAMP HTRF, 30 min; series mostly up to 92.4 µM
Method in brief: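 CHO cells stably over-expressing ADRB2 were plated overnight at 37C, then dosed with compounds plus a stimulation mix containing 100uM IBMX and 25uM Ro-20-1724 for 0.5hr at room temperature. cAMP was measured by HTRF competition, 1hr.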

Chain of Beta-2 adrenergic receptor (Homo sapiens) (P07550 whole entry, looked up): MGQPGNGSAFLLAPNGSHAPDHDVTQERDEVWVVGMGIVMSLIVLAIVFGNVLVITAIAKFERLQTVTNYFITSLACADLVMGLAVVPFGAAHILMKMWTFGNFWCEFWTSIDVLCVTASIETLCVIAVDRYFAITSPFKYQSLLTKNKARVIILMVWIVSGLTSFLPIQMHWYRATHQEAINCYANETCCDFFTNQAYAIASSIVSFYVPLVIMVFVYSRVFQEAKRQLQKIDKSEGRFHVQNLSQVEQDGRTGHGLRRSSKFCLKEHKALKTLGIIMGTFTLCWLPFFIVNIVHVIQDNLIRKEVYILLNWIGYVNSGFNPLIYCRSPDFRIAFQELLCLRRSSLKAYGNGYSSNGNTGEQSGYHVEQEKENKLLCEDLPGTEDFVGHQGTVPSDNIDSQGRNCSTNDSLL

Q: With `CC(C)[N+](C)(CCC(C(N)=O)(c1ccccc1)c1ccccc1)C(C)C` as the compound, how does the Potency read?
A: inactive

Q: `O=C(Cl)CCl` was tested. Which Potency did it give?
A: inactive

Q: With `COC(=O)c1ccccc1N` as the compound, how does the Potency read?
A: inactive

Q: `CN(C)NC(=O)CCC(=O)O` was tested. Which Potency did it give?
A: inactive

Q: Which Potency does the source give for `CN(C)C(=O)C(c1ccccc1)c1ccccc1` here?
A: inactive

Q: How did the Potency turn out when `ClCc1ccccn1` was run?
A: inactive

Q: For `CCCOC(=O)c1ccccc1C(=O)OCCC`, which Potency is on record?
A: inactive

Q: Which Potency does the source give for `Cc1ccc(N)c(N)c1` here?
A: inactive

Q: `N#CC1(N=NC2(C#N)CCCCC2)CCCCC1` was tested. Which Potency did it give?
A: inactive

Q: `C=C(C)C(=O)OCC(CC)CCCC` (stereo not drawn) was tested. Which Potency did it give?
A: inactive

Q: How did the Potency turn out when `O=C(CCN1CC1)OCC(CO)(COC(=O)CCN1CC1)COC(=O)CCN1CC1` was run?
A: inactive

Q: How did the Potency turn out when `CCCCOC(=O)c1ccccc1C(=O)OCCCC` was run?
A: inactive

Q: `CC(O)CN(CC(C)O)CC(C)O` (stereo not drawn) was tested. Which Potency did it give?
A: inactive

Q: For `CN(N=O)C(N)=O`, which Potency is on record?
A: inactive

Q: How did the Potency turn out when `CCOC(=O)c1cncn1C(C)c1ccccc1` (stereo not drawn) was run?
A: inactive

Q: How did the Potency turn out when `CCN(CC)c1ccccc1` was run?
A: inactive

Q: With `O=[N+]([O-])c1ccccc1O` as the compound, how does the Potency read?
A: inactive

Q: `c1ccc(P(c2ccccc2)c2ccccc2)cc1` was tested. Which Potency did it give?
A: inactive

Q: For `CCCCCBr`, which Potency is on record?
A: inactive

Q: With `c1ccc2c(c1)sc1ccccc12` as the compound, how does the Potency read?
A: inactive

Q: How did the Potency turn out when `COc1ccc2c3c1O[C@H]1[C@H](O)CC[C@H]4[C@@H](C2)N(C)CC[C@@]341` was run?
A: inactive

Q: Which Potency does the source give for `CN(C)CCc1c[nH]c2cccc(OP(=O)(O)O)c12` here?
A: inactive

Q: How did the Potency turn out when `CC(Cl)C(=O)O` (stereo not drawn) was run?
A: inactive

Q: Which Potency does the source give for `Clc1ccc(Cl)cc1` here?
A: inactive

Q: For `FC(F)(F)c1ccc(Cl)cc1`, which Potency is on record?
A: inactive

Q: How did the Potency turn out when `CCCCCCCCCBr` was run?
A: inactive

Q: How did the Potency turn out when `COC(=O)NS(=O)(=O)c1ccc(N)cc1` was run?
A: inactive

Q: With `CC(O)CN1CCN(CC(=O)[O-])CCN(CC(=O)[O-])CCN(CC(=O)[O-])CC1.[Gd+3]` (stereo not drawn) as the compound, how does the Potency read?
A: inactive
